From PubChem
The full list was thinned out, with hits kept by preference.
IDE exosite inh: insulin-degrading enzyme (human) exo-site inhibition | P14735 | AID 1259349 | z-score at 20 µM | purified IDE, FL-6b probe fluorescence polarization; active compounds read low | hit rate 6.3% among 17,000;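 active = z-score of -3 or lower, meaning strong loss of probe binding signal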;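 note: His-tagged human IDE residues 42-1019 made in E. coli with 30 nM FL-6b probe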
Target sequence (P14735 42-1019 limits assumed): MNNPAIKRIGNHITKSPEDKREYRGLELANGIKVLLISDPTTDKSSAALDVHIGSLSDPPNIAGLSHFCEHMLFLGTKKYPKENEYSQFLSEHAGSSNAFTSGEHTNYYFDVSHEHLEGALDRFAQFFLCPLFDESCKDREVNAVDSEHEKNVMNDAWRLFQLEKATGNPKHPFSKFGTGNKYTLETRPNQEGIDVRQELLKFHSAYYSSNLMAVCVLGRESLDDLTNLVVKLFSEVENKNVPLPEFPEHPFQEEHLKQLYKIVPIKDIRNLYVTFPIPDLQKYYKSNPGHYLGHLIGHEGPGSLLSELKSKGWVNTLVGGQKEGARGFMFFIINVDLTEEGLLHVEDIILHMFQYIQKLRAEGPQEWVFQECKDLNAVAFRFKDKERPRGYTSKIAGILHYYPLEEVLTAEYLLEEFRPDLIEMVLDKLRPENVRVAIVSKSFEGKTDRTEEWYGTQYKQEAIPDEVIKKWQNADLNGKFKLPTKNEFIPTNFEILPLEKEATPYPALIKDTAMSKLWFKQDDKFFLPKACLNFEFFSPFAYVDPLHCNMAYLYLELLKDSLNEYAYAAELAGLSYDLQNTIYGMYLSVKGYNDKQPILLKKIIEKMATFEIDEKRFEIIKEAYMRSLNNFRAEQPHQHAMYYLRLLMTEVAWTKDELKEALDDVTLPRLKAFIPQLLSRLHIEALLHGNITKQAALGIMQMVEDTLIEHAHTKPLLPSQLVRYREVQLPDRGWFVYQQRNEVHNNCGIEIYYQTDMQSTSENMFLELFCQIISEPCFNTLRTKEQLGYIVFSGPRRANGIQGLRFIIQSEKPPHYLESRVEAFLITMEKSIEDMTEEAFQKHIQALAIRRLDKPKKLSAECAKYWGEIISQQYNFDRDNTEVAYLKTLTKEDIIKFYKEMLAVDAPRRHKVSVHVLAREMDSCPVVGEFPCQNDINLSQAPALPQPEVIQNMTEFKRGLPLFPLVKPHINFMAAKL
Starred values were filed as active, the others as inactive; ! = repeats disagree.

SMILES	IDE exosite inh
Cc1cccc(-c2ccc([C@H]3[C@H](CO)N4CCCCN(S(=O)(=O)c5cccs5)C[C@@H]34)cc2)c1	3.2
CCCNC(=O)N1CC(=O)N2[C@H](CO)[C@H](c3ccc(-c4ccc(F)cc4)cc3)[C@H]2C1	0.88
O=S(=O)(c1ccccc1F)N1CCCCN2[C@H](CO)[C@H](c3ccc(-c4ccccc4)cc3)[C@H]2C1	1.9
C[C@H](CO)N1C[C@H](C)[C@@H](CN(C)C(=O)CCC(F)(F)F)OCc2ccccc2-c2ccccc2C1=O	0.79
C[C@@H](NC(=O)C[C@@H]1CC[C@H]2[C@H](COc3ccc(NS(=O)(=O)c4ccc(Cl)cc4)cc3C(=O)N2C)O1)c1ccccc1	-0.68
Cc1ccc(S(=O)(=O)NCC[C@@H]2CC[C@@H](NC(=O)c3cccnc3)[C@@H](CO)O2)cc1	3.3
CO[C@@H]1CN(C)C(=O)c2cc(NC(=O)c3cccc(F)c3)ccc2OC[C@H](C)N(C)C[C@H]1C	0.59
O=C1CN(S(=O)(=O)Cc2ccccc2)C[C@H]2[C@H](c3ccc(C#Cc4cccnc4)cc3)[C@H](CO)N12	-0.55
CN1CCCCN2[C@H](CO)[C@@H](c3ccc(-c4ccccc4)cc3)[C@H]2C1	-0.23
O=C(C[C@@H]1C[C@H]2c3cc(NC(=O)Nc4ccccc4)ccc3O[C@H]2[C@H](CO)O1)NCc1ccccc1	-0.63
O=C(C[C@H]1C[C@H]2c3cc(NS(=O)(=O)c4ccccc4)ccc3O[C@H]2[C@@H](CO)O1)N1CCOCC1	0.36
C[C@H](CO)N1C[C@H](C)[C@@H](CN(C)S(=O)(=O)c2ccc(Cl)cc2)Oc2c(NC(=O)Nc3ccc(F)cc3)cccc2C1=O	0.3
OC[C@@H]1[C@@H](c2ccc(C#Cc3ccccc3)cc2)[C@@H]2CN(Cc3ccccn3)CCCCN12	-8.6*
C[C@H]1CN([C@@H](C)CO)C(=O)c2cc(/C=C/c3ccccc3)cnc2O[C@H]1CN(C)S(=O)(=O)c1ccccc1F	0.065
CO[C@H]1CN(C)C(=O)c2cc(NC(=O)Nc3ccccc3F)ccc2OC[C@H](C)N(CCC(F)(F)F)C[C@@H]1C	0.18
O=C(Cc1cccnc1)N1CC(=O)N2[C@@H](CO)[C@H](c3ccc(-c4cccc(F)c4)cc3)[C@@H]2C1	-1.9
Cc1ccccc1-c1ccc([C@H]2[C@H](CO)N3C(=O)CN(C(=O)c4ccc(F)cc4)C[C@@H]23)cc1	-16*
N#C[C@@H]1[C@@H](c2ccc(C#Cc3ccccc3F)cc2)[C@@H](CO)N1C(=O)C1CCCCC1	2.9
COCC(=O)N1[C@@H](CO)[C@@H](c2ccc(-c3ccccc3OC)cc2)C12CN(C(C)=O)C2	0.23
COc1ccccc1-c1cnc2c(c1)C(=O)N([C@H](C)CO)C[C@@H](C)[C@H](CN(C)C(=O)CC1CC1)O2	-1.2
COc1ccccc1-c1ccc([C@@H]2[C@H](CO)N3CCCCN(C(=O)c4cccnc4)C[C@@H]23)cc1	-4.1*
CC(C)CC#Cc1ccc([C@H]2[C@@H](CO)N3C(=O)CN(C(=O)c4cnccn4)C[C@@H]23)cc1	1.6
Cc1noc(C)c1NC(=O)N(C)C[C@@H]1OCc2ccccc2-c2c(n(C)c3ccccc23)C(=O)N([C@@H](C)CO)C[C@H]1C	0.61
N#C[C@H]1[C@@H](c2ccccc2C2=CCCCC2)[C@@H](CO)N1C(=O)Nc1ccccc1F	-0.05
COCCNC(=O)C[C@@H]1CC[C@@H]2[C@H](COC[C@@H](O)CN2C(=O)c2cc(Cl)cc(Cl)c2)O1	1.3
SMILES	IDE exosite inh
Cc1ccccc1-c1ccc(C2[C@@H]3CN(C(=O)NC4CCCCC4)C[C@H]2N3)cc1 (stereo not given in full)	-8.2*!
N#C[C@H]1[C@H](c2ccc(C#Cc3ccc(F)cc3)cc2)[C@H](CO)N1C(=O)C1CC1	4.4
COCC(=O)N1CCC2(CC1)CN(Cc1ccccc1Cl)[C@@H](CO)c1[nH]c3cc(OC)ccc3c12	-3.6*
C[C@H]1CN([C@@H](C)CO)C(=O)c2cc(C3=CCCCC3)cnc2O[C@H]1CN(C)S(=O)(=O)c1cn(C)cn1	-0.89
O=S(=O)(c1ccc(F)cc1)N1CCCCN2[C@H](C1)[C@@H](c1ccc(-c3ccccc3)cc1)[C@@H]2CO	2.4
N#C[C@H]1[C@H](c2ccc(C#CC3CC3)cc2)[C@H](CO)N1C(=O)Cc1ccccn1	3.1
CC(C)C#Cc1ccc([C@H]2[C@H]3CN(C(=O)c4ccccn4)CC(=O)N3[C@H]2CO)cc1	2.6
O=C(CC1CC1)N1CC(=O)N2[C@H](CO)[C@@H](c3ccc(C#Cc4ccccc4)cc3)[C@@H]2C1	-7.7*
Cc1ccc(S(=O)(=O)Nc2ccc3c(c2)C(=O)N([C@@H](C)CO)C[C@H](C)[C@@H](CN(C)S(=O)(=O)c2cccs2)OCCCC[C@H](C)O3)cc1	0.93
COc1ccccc1NC(=O)N1CCCCN2[C@H](CO)[C@@H](c3ccc(C#Cc4ccccc4)cc3)[C@@H]2C1	3.8
COCC(=O)N1C[C@H](C)[C@@H](OC)CN(C)C(=O)c2ccc(NC(=O)Nc3cccc(F)c3)cc2OC[C@H]1C	0.96
COc1ccccc1-c1ccccc1[C@H]1[C@@H](C#N)N(C(=O)C2CC2)[C@H]1CO	1.9
C/C=C/c1ccc([C@H]2[C@@H](CO)N(C(=O)NCCC)[C@H]2CNC(=O)C2CC2)cc1	4.3
COc1ccccc1C#Cc1ccc([C@H]2[C@H](C#N)N(C(=O)C3CCC3)[C@H]2CO)cc1	-8.1*
COc1ccc(-c2ccc(C3[C@H]4CNC[C@@H]3N4S(=O)(=O)c3cn(C)cn3)cc2)cc1 (stereo not given in full)	-0.26
Cc1ccc(-c2ccc([C@@H]3[C@H](CO)N4C(=O)CN(C(=O)CN5CCOCC5)C[C@@H]34)cc2)cc1	-0.58
CCS(=O)(=O)N1CC(=O)N2[C@H](C1)[C@@H](c1ccc(C#Cc3cccc(F)c3)cc1)[C@@H]2CO	-1.6
Cc1ccccc1-c1ccc([C@H]2[C@@H](CO)N3CCCCN(S(C)(=O)=O)C[C@@H]23)cc1	-2.3
O=C(C1CCCC1)N1CC(=O)N2[C@@H](CO)[C@@H](c3ccc(Br)cc3)[C@@H]2C1	0.21
COc1cccc(C(=O)Nc2ccc3c(c2)C(=O)N(C)[C@@H]2CC[C@@H](CC(=O)N[C@@H](C)c4ccccc4)O[C@@H]2CO3)c1	0.59
COc1cccc(S(=O)(=O)N2C[C@H](O)COC[C@H]3O[C@H](CC(=O)NCCCN4CCOCC4)CC[C@@H]32)c1	-0.46
COc1ccccc1NC(=O)N1CC(=O)N2[C@H](CO)[C@H](c3ccc(-c4ccccc4)cc3)[C@@H]2C1	0.8
O=C(NCC1CCCCC1)[C@@H]1[C@@H](CO)[C@@H]2Cn3c(cccc3=O)[C@H]1N2C(=O)c1ccncc1	0.48
O=C(NC[C@@H]1[C@H](c2ccccc2)[C@H](CO)N1Cc1ccccn1)C1CC1	4.4
COCC(=O)N1CCCCN2[C@H](C1)[C@@H](c1ccc(C#Cc3ccc(OC)cc3)cc1)[C@@H]2CO	4.1
SMILES	IDE exosite inh
CCCC#Cc1ccc([C@@H]2[C@@H](CO)N3C(=O)CN(C(=O)c4ccncc4)C[C@H]23)cc1	-0.29
O=C(c1cccnc1)N1CCCCN2[C@@H](CO)[C@@H](c3ccc(C#Cc4cccnc4)cc3)[C@@H]2C1	0.38
COc1ccccc1NC(=O)N1CC(=O)N2[C@H](CO)[C@@H](c3ccc(-c4cccc(C)c4)cc3)[C@@H]2C1	-9.4*
CCC(=O)N1CC(=O)N2[C@@H](CO)[C@H](c3ccc(C#Cc4cccc(OC)c4)cc3)[C@@H]2C1	-9.1*
O=C(c1ccccc1)N1CC(=O)N2[C@@H](CO)[C@H](c3ccc(C#Cc4ccccc4)cc3)[C@@H]2C1	-3.8*
COCCN(C[C@H]1N[C@H](CO)[C@@H]1c1ccc(-c2cccc(C#N)c2)cc1)C(C)=O	0.68
